Tests used:
Experiment in all cases: PBM binding z-score (relative to random genomic background probes); higher = stronger binding; sequences stand for … in GC…GCGATTGACAGCGTAGAATGAAGG
[1] = tested on: FXR:RXRa (NR concentration 270 nM, RXRa partner concentration 90 nM)
Outline: (§1)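 For binding z-scores, the reference was random background probes on custom Agilent 4×180K protein-binding microarrays. These arrays were incubated 1 h with ligand-free nuclear receptor dimers in PBS pH 7.4, 2% milk, 0.02% Triton X-100, 1 mM DTT, 0.2 mg/mL BSA and 0.4 mg/ml salmon testes DNA. Fluorescence was scanned after antibody detection of each partner (one per run) and regression-normalized.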

[2] = tested on: LXRa:RXRa (NR concentration 270 nM, RXRa partner concentration 90 nM)
Outline: as §1

[3] = tested on: LXRa homodimer (NR concentration 270 nM)
Outline: as §1

[4] = tested on: LXRb:RXRa (NR concentration 270 nM, RXRa partner concentration 90 nM)
Outline: as §1

[5] = tested on: LXRb homodimer (NR concentration 270 nM)
Outline: as §1

[6] = tested on: PPARa:RXRa (NR concentration 270 nM, RXRa partner concentration 90 nM)
Outline: as §1

[7] = tested on: PPARg:RXRa (NR concentration 180 nM, RXRa partner concentration 90 nM)
Outline: as §1

[8] = tested on: PPARg:RXRa 270nM:90nM, anti-RXR (NR concentration 270 nM, RXRa partner concentration 90 nM)
Outline: as §1

[9] = tested on: PPARg:RXRa 30nM:10nM, anti-RXR (NR concentration 30 nM, RXRa partner concentration 10 nM)
Outline: as §1

[10] = tested on: PPARg:RXRa 90nM:30nM, anti-RXR (NR concentration 90 nM, RXRa partner concentration 30 nM)
Outline: as §1

[11] = tested on: PPARg:RXRa DBDmut IVT, anti-RXR (DBD mutation: RXRa K156A/R161A, NR concentration 270 nM, RXRa partner concentration 90 nM)
Outline: as §1

[12] = tested on: PPARg:RXRa IVT, anti-PPARg (NR concentration 270 nM, RXRa partner concentration 90 nM)
Outline: as §1

[13] = tested on: PPARg DBDmut:RXRa IVT, anti-PPARg (DBD mutation: PPARg1 K132A/R137A, NR concentration 270 nM, RXRa partner concentration 90 nM)
Outline: as §1

[14] = tested on: PPARg DBDmut IVT, anti-PPARg (DBD mutation: PPARg1 K132A/R137A, NR concentration 270 nM)
Outline: as §1

[15] = tested on: PPARg homodimer (NR concentration 180 nM)
Outline: as §1

[16] = tested on: PXR:RXRa (NR concentration 270 nM, RXRa partner concentration 90 nM)
Outline: as §1

[17] = tested on: PXR homodimer (NR concentration 270 nM)
Outline: as §1

[18] = tested on: RARa:RXR (NR concentration 270 nM, RXRa partner concentration 90 nM)
Outline: as §1

[19] = tested on: RARa homodimer (NR concentration 270 nM)
Outline: as §1

[20] = tested on: RARb:RXRa (NR concentration 270 nM, RXRa partner concentration 90 nM)
Outline: as §1

| Sequence | PBM binding z-score [1] | PBM binding z-score [2] | PBM binding z-score [3] | PBM binding z-score [4] | PBM binding z-score [5] | PBM binding z-score [6] | PBM binding z-score [7] | PBM binding z-score [8] | PBM binding z-score [9] | PBM binding z-score [10] | PBM binding z-score [11] | PBM binding z-score [12] | PBM binding z-score [13] | PBM binding z-score [14] | PBM binding z-score [15] | PBM binding z-score [16] | PBM binding z-score [17] | PBM binding z-score [18] | PBM binding z-score [19] | PBM binding z-score [20] |
| --- | --- | --- | --- | --- | --- | --- | --- | --- | --- | --- | --- | --- | --- | --- | --- | --- | --- | --- | --- | --- |
| AGAACGAGGGCACGCTGAGTTGCTAGCAGAGTAG | 0.473 | 0.348 | -0.756 | -0.279 | -1.02 | 2.05 | 1.85 | 1.6 | 0.179 | 0.707 | 4.16 | 3.97 | -0.0983 | -0.499 | -0.0627 | 0.539 | -0.605 | 0.617 | -0.905 | 2.43 |
| CGTCCACGGTCAGAGAGGTCAGTGAATGCCGAGT | 2.16 | 1.89 | 1.45 | 1.77 | -0.73 | 2.33 | 0.382 | 0.996 | -0.638 | 0.247 | 0.449 | 1.17 | -1.02 | -1.36 | 2.07 | 3.13 | 2.89 | 2.83 | 0.503 | 3.95 |
| CGTCATAGTTCAAGGTAACGTAACAGAAAGCAGC | 1.89 | 2.17 | 0.514 | 1.5 | 0.174 | 2.48 | 1.29 | 1.78 | 0.603 | 1.3 | 0.329 | 0.799 | 0.676 | 1.29 | 1.19 | 1.39 | 0.511 | 1.43 | 0.512 | 3.34 |
| CCTTACGGGTCCAGGTTATAGCACGGGTGGTACG | -0.118 | -0.304 | -0.277 | -0.566 | -1.29 | -0.292 | 0.168 | -0.847 | -0.404 | -0.604 | -1.08 | -0.342 | -0.7 | -1.74 | -0.0235 | -0.402 | -0.186 | -0.536 | 0.162 | 0.245 |
| CGTCAAAGTTCAAGGTGACGTAACAGAAAGCAGC | 6.62 | 5.96 | 2.8 | 3.49 | 0.846 | 4.92 | 4.71 | 5.65 | 2.12 | 4.45 | 0.983 | 2.9 | 0.379 | 0.562 | 2.88 | 4.44 | 2.3 | 3.88 | 1.52 | 5.21 |
| ATCTCTAGGTAAAGATAGTTCAGTAAATGCAAAT | 0.492 | 4.09 | 0.589 | 1.27 | 0.936 | 0.78 | 0.749 | 0.691 | 0.403 | 0.563 | 1.89 | 1.77 | 1.18 | 0.812 | 0.801 | 1.14 | 0.936 | 0.952 | 1.67 | 0.706 |
| CGTCCAAGGTAAGCAGGTCAGTGAAAGCGACGTG | 0.187 | -0.0922 | -0.204 | 0.018 | -1.12 | 1.25 | 0.208 | 0.427 | -0.743 | -0.154 | 1.7 | 1.91 | -0.624 | -0.894 | 0.421 | 0.192 | -0.446 | 0.529 | -0.36 | 1.89 |
| CGTCAAAGTTCAAGGTAACGTTACAGAAAGCAGC | 6.48 | 5.5 | 3.04 | 3.64 | 1.12 | 4.78 | 4.55 | 5.04 | 2.28 | 4.37 | 1.03 | 2.42 | 0.621 | 1.08 | 3.53 | 4.49 | 3.12 | 3.46 | 2.12 | 5.26 |
| TCAGACAGGTGAAGCTAACTCAGGTACGCAGTCG | 0.462 | 0.31 | -0.268 | 0.231 | -0.92 | 0.744 | 0.519 | 1.5 | 3.44 | 2.75 | 2.31 | 0.713 | 0.0407 | -0.303 | 0.616 | 0.0875 | 0.111 | 0.285 | 0.225 | 0.749 |
| ATCGAAATGTCGAAGGTGAGTATACCCACCCGAA | -0.36 | -0.333 | -0.285 | -0.254 | -0.151 | 0.29 | 0.913 | 0.538 | 0.133 | 0.522 | -1.11 | 0.391 | 0.818 | 0.244 | -0.161 | -0.253 | -0.511 | 0.116 | -0.269 | 0.495 |
| TATACAGGGTCAAAGGCCGGAGTACGAATGTCGA | 6.93 | 6.1 | 2.37 | 4.53 | 2.31 | 6.26 | 7.67 | 6.73 | 4.47 | 6.51 | 2.46 | 4.9 | 2.77 | 1.88 | 2.2 | 3.97 | 0.381 | 5.47 | 1.43 | 4.27 |
| GCGACTGGGGGATCAGCAGGTTACCATAACTTAA | 0.383 | 0.523 | 0.0867 | 2.54 | 5.33 | 1.5 | 0.824 | 1.73 | 0.24 | 1.15 | 0.873 | 2.43 | 3.69 | 4.01 | 0.749 | 1.15 | 0.388 | 1.31 | -0.462 | 0.688 |
| CCTTACTGGTCACTGACAGGTTATAGCATTTGGA | 0.509 | 0.779 | 0.811 | 0.822 | 0.49 | 0.699 | 0.266 | 0.384 | -0.0661 | 0.378 | 1.41 | 0.777 | 0.395 | 0.913 | 1.46 | 0.611 | 0.48 | 0.74 | 1.52 | 1.72 |
| TCTGCTAGGTCAACAATGGTCAGCTAATCTGCTA | 3.1 | 3.67 | -0.0289 | 2.16 | 0.366 | 3.29 | 2.13 | 3 | 2.07 | 2.54 | 4.05 | 4.05 | 0.64 | 0.264 | 1.23 | 1.94 | -0.276 | 2.29 | -0.189 | 4.11 |
